Measurements reported in PubChem BioAssay.
Inconclusive results are not listed. The source made the active and inactive calls.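 The calls were made as follows, unless noted: active = viability increase at or above a cutoff of the median across tested compounds plus 3 SD (cut at about 8.5% in these data, passing the limit was not always enough); inconclusive = some gains above the cutoff, reason not given; inactive = the rest.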

Key:
[1] = Her2 expression decrease, cell viability multiplex – SKBR3 breast tumor cells, AlphaScreen, ATP viability, primary screen (AID 461;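 active = Her2 level under about 52% in both replicate screens, with viability over 70% of control, limit read from the data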;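 as to Her2 level: lower value means less Her2 protein in the cells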;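 as to viability: percent of carrier control wells set as 100% viability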); conditions: SKBR3 Her2 protein level, 18-24 h, measured here: SKBR3 viability, ATP luminescence, at 10 µM
[2] = molecular target: Receptor tyrosine-protein kinase erbB-2 (Homo sapiens) (UniProt P04626); assay: as above; conditions: 18-24 h, at 10 µM, stronger effect = lower value
Sequence of Receptor tyrosine-protein kinase erbB-2 (Homo sapiens) (P04626 whole entry, looked up): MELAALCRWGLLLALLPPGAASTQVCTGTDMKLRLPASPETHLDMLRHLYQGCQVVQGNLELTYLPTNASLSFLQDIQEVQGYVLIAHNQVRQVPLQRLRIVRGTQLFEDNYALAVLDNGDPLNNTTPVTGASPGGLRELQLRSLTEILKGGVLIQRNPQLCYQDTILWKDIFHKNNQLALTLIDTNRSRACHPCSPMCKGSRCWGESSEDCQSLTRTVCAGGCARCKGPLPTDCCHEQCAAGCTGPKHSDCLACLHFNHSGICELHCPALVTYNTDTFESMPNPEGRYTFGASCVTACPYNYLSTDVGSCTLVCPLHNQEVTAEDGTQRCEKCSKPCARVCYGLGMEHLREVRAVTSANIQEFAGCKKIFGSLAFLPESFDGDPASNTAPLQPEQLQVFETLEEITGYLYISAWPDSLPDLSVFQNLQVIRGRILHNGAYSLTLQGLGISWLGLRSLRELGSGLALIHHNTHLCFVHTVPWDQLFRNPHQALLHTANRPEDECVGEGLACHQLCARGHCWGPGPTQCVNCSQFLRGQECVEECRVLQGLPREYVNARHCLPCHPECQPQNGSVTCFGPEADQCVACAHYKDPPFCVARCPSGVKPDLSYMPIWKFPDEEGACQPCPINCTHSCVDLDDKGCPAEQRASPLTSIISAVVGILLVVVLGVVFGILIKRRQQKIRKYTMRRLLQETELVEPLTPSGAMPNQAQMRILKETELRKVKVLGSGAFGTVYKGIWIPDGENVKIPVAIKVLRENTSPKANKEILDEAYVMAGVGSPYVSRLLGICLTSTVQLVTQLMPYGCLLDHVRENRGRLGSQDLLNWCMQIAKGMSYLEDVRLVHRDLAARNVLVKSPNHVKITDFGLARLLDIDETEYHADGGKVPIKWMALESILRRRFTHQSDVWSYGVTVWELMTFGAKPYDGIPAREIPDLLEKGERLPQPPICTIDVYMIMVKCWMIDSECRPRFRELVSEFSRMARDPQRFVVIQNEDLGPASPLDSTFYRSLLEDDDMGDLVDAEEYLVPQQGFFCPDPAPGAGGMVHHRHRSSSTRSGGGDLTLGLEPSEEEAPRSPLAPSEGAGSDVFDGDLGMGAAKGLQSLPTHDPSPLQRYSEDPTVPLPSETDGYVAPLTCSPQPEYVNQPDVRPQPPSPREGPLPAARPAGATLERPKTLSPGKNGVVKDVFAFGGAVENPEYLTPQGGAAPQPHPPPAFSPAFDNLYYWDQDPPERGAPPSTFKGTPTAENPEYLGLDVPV

[3] = reduced viability of SK-BR-3 breast cancer cells – cell-based, 24 h, human, pilot screen (AID 572;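 active = viability at or below 10% of carrier control in both of two separate runs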;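 also: compound exposure lasted between 18 and 24 h rather than exactly 24 h; 100% = carrier-treated control wells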); conditions: SK-BR-3 viability, CellTiter-Glo luminescence, at 10 µM, stronger effect = lower value
[4] = HUVEC growth inhibition – cell-based, human, primary screen (AID 575;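 active = viability at or below 30% in both replicate assays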;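 also: 100% = median of untreated cell wells with 0.1% DMSO on each plate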); conditions: HUVEC proliferation, CellTiter-Glo luminescence, 72 h; at 10 µM; stronger effect = lower value
[5] = H69AR cell proliferation blockers – human, duplicate replicates, primary screen (AID 580;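 active = viability at or under a set limit in both replicates, limit being median viability minus 3 SD, cut at about 48% in these data, passing the limit was not always enough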;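 also: 100% = mean luminescence of untreated wells and 0% = no signal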); conditions: H69AR lung tumor cells viability, ATP luminescence, 72 h; at 10 µM; stronger effect = lower value
[6] = MRP1 drug-resistance reversers in H69AR cells – cell-based, doxorubicin co-treatment, pilot screen (AID 601;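 active = viability loss from added drug above about 55%, and viability with drug at most 40%, in both replicates, limit read from the data, passing the limit was not always enough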); conditions: CellTiter-Glo, 72 h, at 10 µM; for differential viability (reversal): stronger effect = higher value
[7] = yeast transport mutant growth inhibition pilot in 384-well plates, post-Golgi transport modulator project (AID 636; in the data active = inhibition above about 31%); conditions: absorbance 615 nm, about 18 h, stronger effect = higher value
[8] = growth suppression of yeast trafficking mutant, preliminary HTS, modulators of trafficking downstream of Golgi apparatus project, 1536-format plate, OD 615 nm (AID 637; in the data active = inhibition above about 30%); conditions: yeast transport mutant growth, absorbance 615 nm, 18 h; stronger effect = higher value
[9] = S. cerevisiae growth inhibition in permissive medium (OD615), pilot counter-assay for S. cerevisiae lifespan shortening project, permissive growth control (AID 705;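 active = growth inhibition above 25% in both replicates, a cutoff set 3 SD above the mean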); conditions: OD615, 24 h, at 10 µM, stronger effect = higher value
[10] = S. cerevisiae growth inhibition in restrictive medium, OD615, pilot screen, restrictive growth control, yeast lifespan reduction project (AID 706;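 active = growth inhibition above a set limit, 3 SD over mean compound inhibition, in both replicates, cut at about 43% in these data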;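 also: modified DeaD lifespan yeast strain shifted to restrictive glucose medium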); conditions: OD615, 48 h, at 10 µM, stronger effect = higher value
[11] = doxorubicin toxicity protection in MRP-1 cells – H69AR cells, CellTiter-Glo, duplicate, MRP-1 activator project, pilot screen (AID 807); conditions: H69AR viability with doxorubicin, CellTiter-Glo luminescence; at 10 µM; stronger effect = higher value;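 also: compound pretreatment 18-22 h then 72 h combined with doxorubicin; 0% = doxorubicin alone and 100% = vehicle without doxorubicin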
[12] = viability of HCT116 without oncogenic beta-catenin – human colon tumor cells, pilot screen (AID 823;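 active = cell viability at or below a set limit in both duplicate runs, the limit being the all-compound median minus 4 SD, cut at about 23% in these data, passing the limit was not always enough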;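 also: 0% = wells killed by 20 µM Hyamine and 100% = untreated DMSO cell wells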); conditions: HCT116 beta-catenin knockout viability, CellTiter-Glo, 60 h; at 10 µM; stronger effect = lower value
[13] = viability of PTEN-null HCT116 cells – cell-based, HCT116 clonal line, CellTiter-Glo, pilot screen (AID 824;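 active = viability at or below 27.92% in each of two runs, the all-compound median minus 4 SD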;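 also: 0% = 20 µM Hyamine control and 100% = vehicle cell control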); conditions: HCT116 PTEN-deleted viability, 60 h, at 10 µM, stronger effect = lower value
[14] = RAM pathway blockade in budding yeast – dse1pr::URA3 reporter, 5-FOA selection, pilot screen (AID 869;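 active = inhibition over a set limit, the all-compound mean plus 3 SD, in both replicate runs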;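 also: 0% = DMSO wells with no growth and 100% = 10 µM 1-NA-PP1 with full growth; RAM network block rescues cells from 5-FOA so hits raise OD615 growth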); conditions: S. cerevisiae dse1pr::URA3 5-FOA growth, OD615, 2 d; at 10 µM; stronger effect = higher value; strain carries analog-sensitive mutant Cbk1 kinase
[15] = RAM signaling pathway blockade in yeast – S. cerevisiae, Pdr1DBD-CYC8 efflux-inhibited sensitized strain, primary screen (AID 1298;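 active = RAM network inhibition above 8.4% in each of two replicates, 3 SD over the compound average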;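 also: 0% = DMSO untreated cells without growth and 100% = 10 µM 1-NA-PP1 full growth; higher means more yeast growth rescued from 5-FOA killing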); conditions: S. cerevisiae cbk1-as DSE1-URA3 strain, 5-FOA growth OD615, 2 d; at 50 µM; stronger effect = higher value
[16] = H69AR cells + 2 uM doxorubicin, measured here: viability with 2 uM doxorubicin, stronger effect = lower value
[17] = H69AR cells, compound alone cytotoxicity

| Compound | viability [1] [%] | Her2 level [2] | viability [3] | viability [4] | viability [5] | differential viability (reversal) ([6]; H69AR cells + 2 uM doxorubicin) | viability [6, 16] [%] | viability [6, 17] [%] | inhibition [7] | inhibition [8] | growth inhibition [9] | growth inhibition [10] | viability increase [11] | viability [12] | viability [13] | inhibition [14] | RAM network inhibition [15] |
| --- | --- | --- | --- | --- | --- | --- | --- | --- | --- | --- | --- | --- | --- | --- | --- | --- | --- |
| O=C(NC1CCCC1)C1CCCN(S(=O)(=O)c2cccc3cccnc23)C1 (stereo not drawn) | 102 | 116% (inactive) | 102% (inactive) | 115% (inactive) | 98.8% (inactive) | 3.92% (inactive) | 94.8 | 98.8 | -5.07% (inactive) | 4.33% (inactive) | -9.46% (inactive) | 1.54% (inactive) | -1.04% (inactive) | 100% (inactive) | 99.3% (inactive) | 0.7% (inactive) | 5.53% (inactive) |
| COc1ccc(OC)c(NC(=O)c2cn(C)c(=O)c3cc(OC)c(OC)cc23)c1 | 104 | 104% (inactive) | 104% (inactive) | 97.2% (inactive) | 93.8% (inactive) | 5.68% (inactive) | 88.1 | 93.8 | -0.41% (inactive) | 28.7% (inactive) | -17.3% (inactive) | -19.3% (inactive) | -4.55% (inactive) | 99.6% (inactive) | 96.7% (inactive) | 0.435% (inactive) | 3.89% (inactive) |
| COc1ccc(OC)c(C2C(C(=O)Nc3ccc(F)cc3)=C(C)Nc3nc(CCCO)nn32)c1 (stereo not drawn) | 101 | 120% (inactive) | 101% (inactive) | 91% (inactive) | 101% (inactive) | 5.54% (inactive) | 95.4 | 101 | 0.13% (inactive) | -0.83% (inactive) | -9.55% (inactive) | 7.19% (inactive) | -0.62% (inactive) | 99.6% (inactive) | 99.1% (inactive) | -1.06% (inactive) | -0.42% (inactive) |
| Nc1[nH]nc2nc(N3CCCC3)nc(-c3ccccc3)c12 | 113 | 97.5% (inactive) | 113% (inactive) | 92% (inactive) | 95.6% (inactive) | 7% (inactive) | 88.6 | 95.6 | -6.27% (inactive) | 2.1% (inactive) | -6.15% (inactive) | -9.01% (inactive) | -4.09% (inactive) | 99% (inactive) | 90.9% (inactive) | 0.285% (inactive) | -0.16% (inactive) |
| CC1Cc2nc(SCC(=O)Nc3ccc4c(c3)OCO4)n(-c3ccc(F)cc3)c(=O)c2S1 (stereo not drawn) | 90.5 | 98% (inactive) | 90.5% (inactive) | 79.2% (inactive) | 89.2% (inactive) | 2.12% (inactive) | 87.1 | 89.2 | -5.87% (inactive) | 9.33% (inactive) | -7.17% (inactive) | 5.03% (inactive) | -2.53% (inactive) | 93.6% (inactive) | 86.7% (inactive) | 2% (inactive) | 6.73% (inactive) |
| Cc1cc2cc(CCNC(=O)CC(C)C)c(=O)[nH]c2cc1C | 102 | 128% (inactive) | 102% (inactive) | 93.3% (inactive) | 90.2% (inactive) | 0.865% (inactive) | 89.4 | 90.2 | -3.73% (inactive) | 5% (inactive) | -7.38% (inactive) | -5.57% (inactive) | -0.47% (inactive) | 104% (inactive) | 97.7% (inactive) | 0.365% (inactive) | 0.73% (inactive) |
| O=C(CCCn1c(=O)c2sccc2n(Cc2cc(=O)n3ccccc3n2)c1=O)NCc1ccco1 | 82.5 | 126% (inactive) | 82.5% (inactive) | 87.7% (inactive) | 77% (inactive) | -2.97% (inactive) | 80 | 77 | 3.59% (inactive) | -4.33% (inactive) | -9.24% (inactive) | -2.77% (inactive) | -1.87% (inactive) | 91.3% (inactive) | 99.3% (inactive) | -0.225% (inactive) | 0.21% (inactive) |
| O=C1c2ccccc2S(=O)(=O)N1CC(O)Cn1c2ccccc2c2ccccc21 (stereo not drawn) | 90 | 96% (inactive) | 90% (inactive) | 73.2% (inactive) | 85% (inactive) | -2.51% (inactive) | 87.6 | 85 | 99.3% (active) | 94.7% (active) | -2.73% (inactive) | 9.13% (inactive) | -1.19% (inactive) | 89.7% (inactive) | 96.3% (inactive) | 2.46% (inactive) | 0.57% (inactive) |
| COc1ccccc1NC(=O)N1CCN(c2cccc(C(F)(F)F)c2)CC1 | 89 | 98.5% (inactive) | 89% (inactive) | 78.1% (inactive) | 95.2% (inactive) | 16.9% (inactive) | 78.2 | 95.2 | -3.11% (inactive) | -10.3% (inactive) | -10.8% (inactive) | 3.75% (inactive) | 2.13% (inactive) | 89.5% (inactive) | 84.7% (inactive) | 0.115% (inactive) | 2.91% (inactive) |
| O=C(NCc1ccc2c(c1)OCO2)C1CCCN(S(=O)(=O)c2cccc3cccnc23)C1 (stereo not drawn) | 95.5 | 85% (inactive) | 95.5% (inactive) | 70% (inactive) | 83.3% (inactive) | 5.17% (inactive) | 78.1 | 83.3 | -4.93% (inactive) | 4% (inactive) | -10.4% (inactive) | -10.5% (inactive) | -2.13% (inactive) | 84.9% (inactive) | 80.7% (inactive) | 0.32% (inactive) | 5.25% (inactive) |
| CCOC(=O)N1CCN(C(=O)c2c(-c3ccccc3)noc2C)CC1 | 78 | 104% (inactive) | 78% (inactive) | 96.6% (inactive) | 95.2% (inactive) | 5.67% (inactive) | 89.5 | 95.2 | -6.67% (inactive) | -2.5% (inactive) | -9.5% (inactive) | -0.595% (inactive) | -2.25% (inactive) | 104% (inactive) | 87.6% (inactive) | 3% (inactive) | 4.25% (inactive) |
| Cc1cc(C)cc(NC(=O)CSc2nnc(Cc3cccn3C)n2-c2ccc(F)cc2)c1 | 87 | 84% (inactive) | 87% (inactive) | 63.1% (inactive) | 86.6% (inactive) | 14% (inactive) | 72.6 | 86.6 | -1.2% (inactive) | -11.5% (inactive) | 3.92% (inactive) | 14.7% (inactive) | -4.83% (inactive) | 74.6% (inactive) | 71.6% (inactive) | 3.69% (inactive) | 7.38% (inactive) |
| Cn1c(=O)oc2cc(S(=O)(=O)NC3CCN(Cc4ccccc4)CC3)ccc21 | 103 | 96% (inactive) | 103% (inactive) | 90.9% (inactive) | 108% (inactive) | 14.4% (inactive) | 93.2 | 108 | -0.51% (inactive) | -1.17% (inactive) | -5.47% (inactive) | -3.98% (inactive) | -1.57% (inactive) | 92% (inactive) | 94.7% (inactive) | 1.28% (inactive) | 3.24% (inactive) |
| COc1ccc(N2CCN(CCCNS(=O)(=O)c3c(C)noc3/C=C/N(C)C)CC2)cc1 | 99.5 | 94.5% (inactive) | 99.5% (inactive) | 83.1% (inactive) | 92.9% (inactive) | 0.17% (inactive) | 92.8 | 92.9 | -7.33% (inactive) | -4.43% (inactive) | -4.88% (inactive) | 12% (inactive) | -2.75% (inactive) | 81% (inactive) | 83.7% (inactive) | 1.67% (inactive) | 7% (inactive) |
| CC1=C(C)CC2C(=O)N(c3cccc4ccccc34)C(=O)C2C1 (stereo not drawn) | 104 | 114% (inactive) | 104% (inactive) | 80.1% (inactive) | 85.7% (inactive) | 2.52% (inactive) | 83.2 | 85.7 | -6.53% (inactive) | -11.3% (inactive) | 75.2% (active) | 67.6% (active) | -0.78% (inactive) | 100% (inactive) | 96.5% (inactive) | 0.295% (inactive) | 2.23% (inactive) |
| O=c1c2ccccc2nc2n1CCN2 | 84 | 95.5% (inactive) | 84% (inactive) | 91.9% (inactive) | 109% (inactive) | 26.2% (inactive) | 83.3 | 109 | -0.93% (inactive) | 5.16% (inactive) | -3.22% (inactive) | -1.61% (inactive) | 0.22% (inactive) | 101% (inactive) | 104% (inactive) | 1.84% (inactive) | -0.47% (inactive) |
| COC(=O)c1ccccc1NC1c2ccccc2C(=O)N1c1cccnc1 (stereo not drawn) | 95 | 109% (inactive) | 95% (inactive) | 86.9% (inactive) | 84.7% (inactive) | -0.77% (inactive) | 85.4 | 84.7 | 1.07% (inactive) | 0.33% (inactive) | -16.1% (inactive) | 3.47% (inactive) | -0.86% (inactive) | 94.4% (inactive) | 89.8% (inactive) | -1.07% (inactive) | 4.8% (inactive) |
| CCOC(=O)Nc1ccc2c(c1)N(C(=O)OCCN(C)C)c1ccccc1CC2 | 94.5 | 100% (inactive) | 94.5% (inactive) | 77.5% (inactive) | 90.2% (inactive) | 12.4% (inactive) | 77.7 | 90.2 | -7.07% (inactive) | -9.02% (inactive) | -10.3% (inactive) | -0.265% (inactive) | -4.23% (inactive) | 73.5% (inactive) | 78.8% (inactive) | 1.89% (inactive) | 2.2% (inactive) |
| COC(=O)C(C)Sc1nc2c(c(=O)n1-c1ccccc1)SCC2 (stereo not drawn) | 102 | 77.5% (inactive) | 102% (inactive) | 84.3% (inactive) | 94.9% (inactive) | -12.1% (inactive) | 107 | 94.9 | -6.99% (inactive) | -4.44% (inactive) | -12.1% (inactive) | -4.13% (inactive) | -1.78% (inactive) | 87.1% (inactive) | 90.8% (inactive) | 1.94% (inactive) | 4.56% (inactive) |
